In publication PMC11006913:

Target: VAX1 (Homo sapiens, UniProt Q5SQQ9 86-172, K157R)
Assay: PBM; 200 nM protein, PBS
Conditions: dsDNA, one strand shown

VAX1, sequence (Q5SQQ9 86-172 K157R): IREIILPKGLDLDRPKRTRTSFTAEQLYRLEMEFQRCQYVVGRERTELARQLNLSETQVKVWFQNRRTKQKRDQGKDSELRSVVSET

Sequence	binding signal
CATATTAC	10.5 upbm affinity estimate (log intensity, higher = more binding, comparable within an allelic series)
GCTCTGCC	7.08 upbm affinity estimate (log intensity, higher = more binding, comparable within an allelic series)
AGCCGGCG	6.79 upbm affinity estimate (log intensity, higher = more binding, comparable within an allelic series)
